gsp agonist – qHTS for Agonist of gsp, the Etiologic Mutation Responsible for Fibrous Dysplasia/McCune-Albright Syndrome: qHTS; gsp mutant cells, cAMP HTRF, 30 min; Potency, µM (series often up to 76.9 µM), for inactives: at the top dose activation (cAMP increase), hits mostly activators; actives 0.13% (n = 340,000); active means well fitted activation curve with a large enough effect; inconclusive means small, poorly fitted or top-dose-only effect, or another doubt; inactive means no such curve, though single readings can be large or run the other way; cell line not stated here;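 further: phosphodiesterase inhibitor Ro 20-1724 added with compounds to block cAMP breakdown; potency means the concentration at half of the fitted maximal effect; nearly all actives have a fitted effect of over 60% in size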
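Cells in DMEM/10% FBS with G418 were pretreated with compounds in DMSO plus […] (300 uM stock) for 30 min at 37C. cAMP was measured by HTRF (cAMP-d2 plus anti-cAMP antibody-K) after 30 min at room temperature.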
RXFP1 ag – qHTS Assay for Agonists of the Relaxin Receptor RXFP1; actives 0.3% (n = 370,000); Potency, µM (top dose mostly 57.5 µM), for inactives: top-dose activation, usual class: activators; HEK293T-RXFP1 cAMP TR-FRET, 30 min; response scale: percent of porcine relaxin response, buffer zero; AID 2676, 2010; Relaxin receptor 1 (Homo sapiens), Q9HBX9; active means well fitted activation curve with a large enough effect; inconclusive means small, poorly fitted or top-dose-only effect; further: potency means the concentration at half of the fitted maximal effect; on the % scale 0 is the no-effect control and ±100 the full control effect; nearly all actives have a fitted effect of over 60% in size
Target sequence (Q9HBX9 whole entry, looked up): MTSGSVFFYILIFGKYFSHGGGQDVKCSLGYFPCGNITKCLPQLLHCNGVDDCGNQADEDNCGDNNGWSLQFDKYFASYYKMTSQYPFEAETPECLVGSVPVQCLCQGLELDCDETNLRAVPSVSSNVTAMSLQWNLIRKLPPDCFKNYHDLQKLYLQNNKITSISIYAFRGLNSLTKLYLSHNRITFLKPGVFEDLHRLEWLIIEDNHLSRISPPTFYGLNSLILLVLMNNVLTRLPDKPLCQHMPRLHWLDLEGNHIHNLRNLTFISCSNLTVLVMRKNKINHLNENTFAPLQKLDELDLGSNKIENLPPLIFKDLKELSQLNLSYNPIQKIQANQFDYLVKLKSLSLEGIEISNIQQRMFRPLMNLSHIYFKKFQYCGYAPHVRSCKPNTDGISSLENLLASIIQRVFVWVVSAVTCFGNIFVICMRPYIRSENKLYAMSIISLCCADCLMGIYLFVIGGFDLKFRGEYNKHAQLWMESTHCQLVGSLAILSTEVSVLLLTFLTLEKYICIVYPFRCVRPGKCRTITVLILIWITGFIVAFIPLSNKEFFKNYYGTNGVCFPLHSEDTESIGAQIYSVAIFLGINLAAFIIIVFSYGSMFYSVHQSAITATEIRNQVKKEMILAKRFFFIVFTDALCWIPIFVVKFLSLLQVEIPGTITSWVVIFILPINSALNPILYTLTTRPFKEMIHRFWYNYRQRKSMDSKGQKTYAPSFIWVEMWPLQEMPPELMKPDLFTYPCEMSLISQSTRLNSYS
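HEK293 cells stably expressing RXFP1, treated 30 min at 37C with compounds plus PDE4 inhibitor Ro 20174; cAMP measured by HTRF TR-FRET. Normalized to buffer and 29 nM porcine relaxin; EC50 by Hill fit.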
gsp antagonist – qHTS for Antagonists of gsp, the Etiologic Mutation Responsible for Fibrous Dysplasia/McCune-Albright Syndrome: qHTS. gsp-mutant cells, cAMP HTRF, 30 min. Potency, µM (titrated, usually from 76.9 µM), without a hit: top-dose activity change, negative = inhibition, usual class: inhibitors. actives 0.4% (n = 340,000). AID 624288, 2012; calls by dose curve; cell line not stated here;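 further: intracellular cAMP measured with PDE inhibitor Ro 20-1724 present during compound exposure; potency means the concentration at half of the fitted maximal effect; on the % scale 0 is the no-effect control and ±100 the full control effect; nearly all actives have a fitted effect of over 65% in size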
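G418-selected cells were plated in DMEM/10% FBS for 16-24 h at 37C, then treated with compounds plus the PDE inhibitor […] (300 uM solution added) for 30 min at 37C. Intracellular cAMP was measured by HTRF after 30 min lysis at room temperature.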
RXFP1 antag – qHTS Assay for Antagonists of the Relaxin Receptor RXFP1. activity change, negative = inhibition, % at 57.5 µM. actives 0.59% (n = 350,000). Relaxin receptor 1 (Homo sapiens), Q9HBX9. HEK293-RXFP1, relaxin-stimulated cAMP HTRF, 30 min; active compounds read low. AID 1259400, 2018;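 active means activity change of -60% or lower, but not beyond a set lower limit; inconclusive means change between -60% and -40%, or beyond the set limit; inactive means change above -40%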; further: on the % scale 0 is the no-effect control and ±100 the full control effect
Akt phos inh – HTS Assay for Inhibitors of Akt Phophorylation: Primary Screen; Neuro2A IGF-stimulated pAkt S473 HTRF, 20 min; active compounds read low; activity change, % for hits at 50 µM; actives 0.32% (n = 360,000); in the data active means activity change below about -80%; inconclusive means mostly about -51% to -80%; further: on the % scale 0 is the no-effect control and ±100 the full control effect
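Neuro2A cells in DMEM with 0.5% FBS, overnight at 37 deg C, given compound at single 50 µM final, then IGF (6 nM final) for 20 min at 37 deg C. Lysed; phospho-Akt Ser473 by HTRF after 24 h, 665/615 ratio.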
The depositor's hits bear a star; i = inactive; ? = inconclusive; nt = not tested or not shown; ! = a repeat was not active; [ ] = another dose, or the depositor's remark. The list is not random: actives were taken first. Their share in the collection is about 1.2%.

SMILES	gsp agonist	RXFP1 ag	gsp antagonist	RXFP1 antag	Akt phos inh
Cc1cc(C)n2nc(C(=O)N3CCN(c4ccc([N+](=O)[O-])cc4)CC3)nc2n1	26%	24%	11µM*	nt	i
COc1cc(/C=C(\C#N)C(=O)Nc2ccc(C(=O)O)cc2)ccc1OC(=O)c1cccc(F)c1	26%	0%	-31%	-83*	i
O=C(OCC(=O)N1CCCC1)c1ccc(S(=O)(=O)Nc2ccccc2)cc1	-72%	-1%	11µM*	-5	i
CCOC(=O)c1cccc(NC(=O)Nc2c(C)n(C)n(-c3ccccc3)c2=O)c1	nt	3%	nt	-12	nt
COC(=O)c1ccc(NC(=O)NCCn2nnc3cc(S(=O)(=O)N(C)C)ccc32)cc1	nt	0%	nt	nt	nt
CC(C)(C)c1ccc(C(=O)Nc2ccc(F)cc2)s1	17%	32µM*	2%	?	i
COc1ccc(-c2cc(-c3cc(C)ccc3O)[nH]n2)cc1	26%	1%	-19%	-100*	i
CSc1ccc(CCNC(=O)CCc2nnc3ccc(N4CCOCC4)nn23)cc1	16µM*	26%	2%	nt	i
COc1ccc(Cl)cc1NC(=O)CSc1cn(CC(=O)N2CCCCC2)c2ccccc12	nt	10%	nt	-5	nt
Cn1nnc2c(N3CCN(c4ccccc4Cl)CC3)ncnc21	nt	7%	nt	-29	nt
O=C(NCc1cccc(Cl)c1)c1cc(COc2ccc3ncccc3c2)on1	-3%[15.4 µM]	-2%	35µM*	-7	i
COc1ccc2c(c1)CC(N1CCN(C)CC1)c1cc(OC)ccc1S2 (configuration not stated)	-11%	nt	14%	-115*	i
O=C(O)c1c(-c2ccccc2)c2oc3ccccc3c2[nH]c1=O	40µM*	8%	5%	-5	nt
COc1cc(C(=O)N/N=C/c2ccc(OC(=O)c3ccccc3Cl)cc2)ccc1O	-30%	0%	-31%	-91*	i
Cc1cc(NS(=O)(=O)c2ccc(Nc3nc(-c4ccc(O)cc4)cs3)cc2)no1	-32%	-2%	-18%	-11	i
CCCOc1cccc(-c2nc3ccccc3c(=O)o2)c1	-8%[15.4 µM]	1%	?	-84*	i
CC(=O)c1ccc(OCC(=O)N2CCCCC2)cc1	nt	nt	nt	-7	nt
CN(C)CCN1C(=O)C(O)=C(C(=O)c2cc3ccccc3o2)C1c1ccccn1 (configuration not stated)	nt	2%	nt	nt	nt
O=C(O)CCCn1c(O)c(C=C2N=c3ccccc3=N2)sc1=S	16%	0%	?	-17	i
CC1=NN(c2ccccc2)C(=O)/C1=C\C=C\c1ccccc1	15%[15.4 µM]	2%	-8%	-63*	i
COc1ccc(NC(=O)COc2ccccc2C(N)=O)cc1S(=O)(=O)N1CCCCC1	-1%	nt	nt	9	i
COc1cc(NC(=O)CCn2nc(C)c(S(=O)(=O)N3CCCCC3)c2C)cc(OC)c1OC	nt	1%	nt	1	nt
O=C(O)c1cc(-c2ccc3c(c2)OCO3)nc2ccc(Br)cc12	10µM*	16µM*	26%	25	i
CN(C)CCNC(=O)CCCNC(=O)Cn1cnc2sc3c(c2c1=O)CCCC3	?	11%	18%	-3	-119%*
COc1ccc(C(=O)/C=C2/C(=O)Nc3ccccc32)c(OC)c1	5%[15.4 µM]	6%	4%	-86*	i
SMILES	gsp agonist	RXFP1 ag	gsp antagonist	RXFP1 antag	Akt phos inh
Cc1cc(NC(=O)CSc2nnc(COc3ccccc3)o2)no1	?	-1%	-16%[15.4 µM]	-12	-127%*
CCOC(=O)C(=CNc1ccc2c(c1)c1ccccc1n2CC)C(=O)OCC	1%	0%	32µM*	-17	i
O=C(O)c1ccc(Cl)c2c1C1C=CCC1C(c1ccccn1)N2 (configuration not stated)	nt	2%	nt	nt	nt
COC(=O)C1=C(C)OC(N)=C(C#N)C1c1ccc(OC)c(CSc2ccccn2)c1 (configuration not stated)	8%	2%	50µM*	2	i
Cc1nc(SCC(=O)Nc2ccccc2)c2oc3ccccc3c2n1	?	?	32%	4	-115%*
COc1ccc(OCC(O)CN(CCO)CC(O)Cn2ccc3ccccc32)cc1 (configuration not stated)	8%[15.4 µM]	1%	-4%	-64*	i
C(=C\c1ccccc1)/CN1CCN(C(c2ccccc2)c2ccccc2)CC1	nt	1%	-1%	-40	i
CCOc1ccc(CNc2nc3nc(C)c(Cc4ccccc4)c(=O)n3[nH]2)cc1	nt	0%	nt	-2	nt
CCOC(=O)c1c(NC(=O)CSc2cn(CCNC(=O)c3c(F)cccc3F)c3ccccc23)sc2c1CCC2	nt	1%	nt	nt	nt
CSc1ccc(CCNC(=O)CCc2nnc3ccc(N4CCCCC4)nn23)cc1	21%	8%	3%	nt	i
CCOc1ccc(/C(O)=C2/C(=O)C(=O)N(CCCN3CCOCC3)C2c2ccc(C)cc2)cc1C (configuration not stated)	39%	27%	11µM*	-1	i
Cc1ccc(C(=O)Nc2ccc3c(c2)CCC3)o1	-18%	1%	-3%	-25	nt
Nc1nonc1-n1nnc(C(=O)N/N=C/c2ccc(Br)cc2)c1-c1ccc2c(c1)OCO2	18%	0%	?	?	i
CCOC(=O)c1[nH]cnc1C(=O)Nc1ccccc1	3%[15.4 µM]	14%	nt	-5	i
COc1ccc(-c2cn[nH]c2-c2ccc(OCc3ccc(F)cc3)cc2O)cc1OC	-31%[15.4 µM]	2%	-16%	-73*	i
N#C/C(=N\Nc1cccc(Cl)c1)C(=O)c1ccccc1	0%	2%	16µM*	2	i
CC(=O)Nc1ccc(S(=O)(=O)Nc2cccc(-n3cnnn3)c2)cc1	7.9µM*	6%	8%	13	i
COc1ccc(CN2CCN(c3nc4ccccc4s3)CC2)cc1	12%[15.4 µM]	3%	4%	-3	i
CC1(C)CC(=O)C(C(C2=C(O)CC(C)(C)CC2=O)c2ccc(Br)s2)C(=O)C1 (configuration not stated)	?	0%	-25%	-99*	i
CC(C)C[C@H](NC(=O)[C@H](Cc1ccccc1)NC(=O)c1cnccn1)B(O)O	nt	nt	nt	9	nt
CCOc1ccc2nc(Cl)c(C3CC(c4ccco4)=NN3S(C)(=O)=O)cc2c1 (configuration not stated)	-1%[15.4 µM]	9%	-12%	-71*	i
O=C(Nc1sc2c(c1C(=O)O)CCC2)c1ccccc1	2%	1%	22µM*	-6	i

Compound activity as filed in PubChem.
